Source: PubChem BioAssay
MCF10A rerep: induces DNA re-replication in MCF 10a normal breast cells; 2.9% of 350,000 active; MCF 10A DNA re-replication, Hoechst nuclear intensity, 48 h; Potency, µM (series often up to 46.1 µM), for inactives: at the top dose activity, positive = re-replication, hits mostly activators; AID 624296; further: % of control where 0% means no effect; nearly all actives have a fitted effect of over 50% in size
KB-V1 cytotox: kills drug-selected multidrug resistant KB-V1 cells; KB-V1 MDR cells viability, CellTiter-Glo, 72 h; Potency, µM (top dose mostly 46.1 µM), hits mostly cytotoxic; 3.4% of 400,000 active; further: on the % scale 0 is the no-effect control and ±100 the full control effect; nearly all actives have a fitted effect of over 60% in size
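KB-V1, DMEM (no phenol red) + 10% FBS; cpd pin-transferred, titration series; 72 h, 37 degrees C; CellTiter-Glo, luminescence. Data normalized, curve-fit.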
SW480 rereplic: DNA re-replication induction in SW480 cells; Potency, µM (series often up to 46.1 µM), without a hit: top-dose re-replication activation, usual class: activators; AID 624297; 1.8% of 340,000 active; SW480 DNA re-replication, Hoechst DNA content imaging, 48 h; further: % of control where 0% means no effect; nearly all actives have a fitted effect of over 55% in size
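Image-based DNA-content assay: after two days of treatment, nuclei were labelled with the DNA dye Hoechst and imaged, and hits were compounds raising the count of nuclei showing high fluorescence intensity.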
HT1080-NT tox: kills 2HG-producing HT-1080-NT fibrosarcoma cells; HT-1080-NT fibrosarcoma viability, CellTiter-Glo ATP luminescence, 48 h; Potency, µM (highest dose often 46.1 µM), without a hit: at the highest dose activity, negative = less viability, hits mostly cytotoxic; 1.6% of 360,000 active;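 further: NT is the 2HG producing partner of a matched IDH1 knockdown line; 0% = DMSO-treated cells and -100% = media-only wells without cells; nearly all actives have a fitted effect of over 55% in size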
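Fibrosarcoma NT cells, 750 per well in 5% FBS RPMI, were exposed to compound for 48 hours. Viability: CellTiter-Glo luminescence.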
KB-3-1 tox: kills parental KB-3-1 adenocarcinoma cells | KB-3-1 viability, CellTiter-Glo ATP luminescence, 72 h | Potency, µM (doses to about 46.1 µM), most hits filed as cytotoxic | 1.4% of 400,000 active | AID 1347075; further: on the % scale 0 is the no-effect control and ±100 the full control effect; nearly all actives have a fitted effect of over 60% in size
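Cytotoxicity measured as CellTiter-Glo luminescence after 72 h at 37 C. Compound titrations were pinned onto drug-naive KB-3-1 parental adenocarcinoma cells grown in DMEM with 10% FBS, and normalized data fitted to concentration-response curves.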
HT1080 IDH1KD tx: toxicity to HT-1080 IDH1 knockdown cells (counter line). HT-1080 IDH1 knockdown viability, ATP luminescence, 48 h. 2% of 360,000 active. Potency, µM (top dose mostly 46.1 µM), for the others: at the top dose activity, negative = toxicity, usual class: cytotoxic;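 further: 0% = DMSO wells and -100% = cell-free medium wells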
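After a 2 h attachment period, IDH1KD HT-1080 cells took pin-transferred compound for 48 h at 37 °C; ATP-based luminescence after 10 min room-temperature reagent incubation reported viability.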
* marks the source's active call; other numbers are inactive results; i = inactive; ? = inconclusive; nt = no result given; [ ] = remark or other dose. Most compounds without a hit are left out; they make up all but 7.9% or so of the library. The call rests on the fitted dose curve; in most records, active means well fitted curve in the direction sought with a large enough effect; inconclusive means small, poorly fitted or top-dose-only effect, or another doubt; inactive means no such curve, though single readings can be large; an effect the other way counts as inactive or inconclusive. Potency means the concentration at half of the fitted maximal effect.

SMILES	MCF10A rerep	KB-V1 cytotox	SW480 rereplic	HT1080-NT tox	KB-3-1 tox	HT1080 IDH1KD tx
CCc1cc(C(=O)N(CC)CC(=O)Nc2ccc(OC)cc2)sc1C	?	18.4µM*	8.8%	-1.2%	i	1.6%
CCOc1ccc(Cl)cc1S(=O)(=O)n1cnc2ccccc21	7.94µM*	4.47µM*	0.7%	11.2µM*	?	11.2µM*
CC(=O)Nc1cc(-c2cccc(F)c2)cn2c(-c3ccc(F)c(Cl)c3)cnc12	nt	?	nt	?	i	?
COc1ccc(N2C(=O)CC(Sc3nnnn3-c3ccc(F)cc3)C2=O)cc1 (stereo not given)	?	i	10.3µM*	16.4µM*	i	4.11µM*
COc1cc(C(=O)CCN2CCC(c3ccccc3)C2)cc(OC)c1OC (stereo not given)	3.66µM*	i	?	13.9%	i	6.0%
CC(C)CC(NC(=O)C1CCCCC1)C(=O)N1CCN(c2ccccn2)CC1 (stereo not given)	0.1%	2.59µM*	-3.9%	-1.9%	i	-3.2%
O=C(NCc1ccc2c(c1)OCO2)c1nc(S(=O)(=O)Cc2ccccc2)ncc1Cl	?	?	?	16.4µM*	20.6µM*	16.4µM*
CCOc1ccc(C(=O)c2ccncc2)cc1	-1.6%	i	-1.6%	-3.8%	i	-19.6%
O=C(c1cc(N2C(=O)C3C4CCC(C4)C3C2=O)ccc1Cl)N1CCN(c2ccccc2)CC1 (stereo not given)	-35.6%	3.26µM*	?	-11.2%	i	1.1%
OC[C@@H]1[C@@H](c2ccccc2)C(c2ccccc2)=NN1c1ccccc1	?	i	?	4.4%	i	-0.9%
CCN(Cc1ccccc1)C(=O)c1[nH]c2ccc(OC)cc2c1C	13.2%	i	1.2%	-7.4%	i	7.8%
N#CC1=C(N)OC2=C(CCc3ccccc32)C1c1ccccc1 (stereo not given)	?	1.46µM*	0.731µM*	0.92µM*	0.581µM*	0.581µM*
CN(C(=O)c1cc([N+](=O)[O-])ccc1NCc1cccnc1)c1ccccc1	0.0%	i	-0.1%	3.7%	i	-0.9%
Cc1ccc(C)c(S(=O)(=O)N2CCCCC2CCNC(=O)C(=O)NCc2cccnc2)c1 (stereo not given)	11.0%	?	?	-3.2%	i	-15.8%
CN(Cc1cnc2nc(N)nc(N)c2n1)c1ccc(C(=O)NC(CCC(=O)O)C(=O)O)c2ccccc12 (stereo not given)	8.4%	i	?	?	?	0.0058µM*
O=C(CSc1nc2c(c(=O)[nH]1)CCCC2)Nc1cccc(O)c1	nt	i	nt	nt	i	nt
CC1CCN(S(=O)(=O)c2ccc3nc(-c4ccccn4)cc(C(=O)NCCN(C)Cc4ccccc4)c3c2)CC1	0.731µM*	i	0.2%	2.4%	?	8.3%
CCN(CC)C(=O)CSc1nc(C)cc(C)c1C#N	1.0%	i	-6.2%	20.9%	i	16.0%
Nc1nc(Cl)nc2c1ncn2C1CC(O)C(CO)O1 (stereo not given)	?	?	?	?	8.2µM*	?
COc1ccc(S(=O)(=O)N2CCCCC2)cc1NC(=O)Cc1sc(C)nc1-c1ccc(F)cc1	6.5%	?	4.4%	-2.5%	i	-12.9%
C/C(=N\Nc1cc(N2CCOCC2)nc(C)n1)c1ccc(F)cc1	-10.4%	i	?	-17.5%	i	-16.4%
CC(C)=CCc1c2c(c3occ(-c4ccc(O)c(O)c4)c(=O)c3c1O)C=CC(C)(C)O2	9.2µM*	i	14.8%	?	?	?
CC(C)(C)C(=O)Nc1nc(-c2ccccc2)ns1	?	14.6µM*	-5.9%	-25.2%	?	-18.6%
COc1ccc(CC2C(=O)NC(C)C(=O)N(C)C3Cc4ccc(cc4)Oc4cc(ccc4O)CC(C(=O)NC(C)C(=O)NC(C)C(=O)N2C)N(C)C3=O)cc1 (stereo not given)	?	i	4.61µM*	0.326µM*	0.231µM*	0.164µM*
COc1ccc(-c2ccc(=O)n(CC(=O)Nc3cc(OC)ccc3OC)n2)cc1	nt	i	nt	nt	i	nt
SMILES	MCF10A rerep	KB-V1 cytotox	SW480 rereplic	HT1080-NT tox	KB-3-1 tox	HT1080 IDH1KD tx
CN(C(=O)C(C)(C)C)[C@H]1C[C@H]2c3[nH]c4ccccc4c3CCN2C(=O)[C@H]1CO	nt	i	nt	-3.9%	i	0.5%
Cc1ccc(C#CC[N+]2(C)CCCCC2)cc1	-13.5%	i	?	-2.9%	i	-2.5%
CC1(C)CCN2CCC(C)(C)c3c(O)ccc1c32	13µM*	i	?	?	?	?
O=C(Oc1ccc(Cl)c2cccnc12)c1cccc([N+](=O)[O-])c1	3.66µM*	i	nt	-10.2%	i	-1.4%
COc1cc2c(cc1OC)C1(CCCC1)CNC2c1ccc([N+](=O)[O-])cc1 (stereo not given)	-32.9%	i	23.1µM*	-24.9%	i	-17.9%
COc1ccc2nc(N3C(=O)C(O)=C(C(=O)c4ccco4)C3c3ccc(C)o3)sc2c1 (stereo not given)	?	?	-6.0%	-25.9%	i	-27.8%
Cc1ccc(CNC(=O)Cn2nnc(C(=O)Nc3cccc(C)c3C)c2N)cc1	-3.7%	i	-0.3%	?	i	?
O=C(CN1CCN(Cc2ccccc2Cl)CC1)N=Nc1c(O)[nH]c2ccccc12	-2.6%	14.6µM*	59.9%	0.0%	i	-11.2%
Cc1ccc(NC(=O)COC(=O)c2ccccc2OCC(=O)Nc2ccc(Br)cc2)c(Br)c1	nt	nt	nt	-1.0%	nt	-4.2%
O=C(CC1C(=O)NCCN1CC1CCCCC1)NCCCN1CCOCC1 (stereo not given)	-1.3%	i	-13.4%	9.6%	i	13.2%
Cc1c(C(=O)NCc2ccc3c(c2)OCO3)sc(=O)n1Cc1ccc(S(C)(=O)=O)cc1	nt	?	nt	0.6%	?	-12.7%
O=C(COC(=O)CNC(=O)C1CCCCC1)Nc1ccccc1	3.9%	i	-1.2%	?	i	22.6%
COc1cc(C=O)cc(OC)c1[N+](=O)[O-]	nt	i	nt	nt	i	nt
CCOC(=O)c1ccc(Nc2ncnc3ccccc23)cc1	4.6%	i	-0.5%	-11.9%	i	-20.8%
O=C(CCCc1nc(-c2ccc(Cl)cc2)no1)NC1CCCCC1	16.4%	11.6µM*	-1.3%	8.1%	?	11.6%
O=C1NC(=Nc2ccc(Cl)cc2)SC1Cc1cc(Cl)ccc1Cl (stereo not given)	?	14.6µM*	2.2%	-12.6%	i	-15.7%
CCCNS(=O)(=O)c1ccc(CCC(=O)N2CCN(c3ccc(OC)cc3)CC2)cc1	4.1%	20.6µM*	-0.5%	-22.4%	i	9.8%[9.24 µM]
COC(=O)N(C)C[C@@H]1OCc2cnnn2CCCC(=O)N([C@H](C)CO)C[C@H]1C	nt	i	nt	-6.5%	i	2.5%
Cc1cccc(N(Cc2ccccc2)C(=O)CN2C(=O)NC3(CCCC3)C2=O)c1	25.3%	i	-0.5%	-3.8%	i	-1.7%
CCCCCCCNC(=O)C1(CC2CC(c3cccc(Br)c3)=NO2)CCN(C(=O)CCCCCBr)CC1 (stereo not given)	?	i	28.9%	16.4µM*	?	?
O=C(O)CSCC(=O)N1CCN(c2nc3cc(Cl)ccc3s2)CC1	0.6%	i	-8.5%	4.7%	i	12.4%
